A selection: hits, their analogues and other compounds. The true share with any hit is near 0.43%.
GAA glycogen – inhibitors or activators of human alpha-glucosidase glycogen cleavage. actives 0.38% (n = 300,000). P10253. AID 2100. recombinant GAA, glycogen substrate, Amplex Red glucose oxidase fluorescence. Potency, µM (titrated, usually from 76.4 µM), for inactives: top-dose activity change, negative = inhibition, hits mostly inhibitors;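 also: potency is read from the fitted curve at half-maximal effect; 0% = full enzyme reaction and -100% = no-enzyme basal signal; the screen sought inhibitors and activators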
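Natural-substrate format: glycogen cleavage by 4 nM human enzyme, glucose read by Amplex Red coupling (Ex 573, Em 610 nm). Normalized to enzyme and no-enzyme controls.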
N370S GC – inhibits or activates N370S mutant glucocerebrosidase | P04062 | AID 2101 | N370S GC spleen homogenate, 4MU-glucoside fluorescence | actives 0.092% (n = 330,000) | Potency, µM (top dose mostly 59.4 µM), for the others: top-dose activity change, negative = inhibition, actives largely listed as inhibitors;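 also: potency is read from the fitted curve at half-maximal effect; 0% = full enzyme activity and -100% = no enzyme basal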
GLA inh pH 4.5 – inhibitors of human alpha-galactosidase A at pH 4.5. purified enzyme, 4-MU-alpha-Gal fluorescence, pH 4.5. activity change, negative = inhibition, % at 105 µM. 230,000 tested, under 10 active;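 also: 0% = full activity with enzyme and -100% = basal without enzyme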
GLA spleen mod – alpha-galactosidase A (human) modulation; P06280; human spleen homogenate, 4MU-alpha-Gal fluorescence, 40 min; Potency, µM (highest dose often 80 µM), for inactives: at the highest dose activity change, negative = inhibition, actives largely listed as inhibitors; actives 0.008% (n = 240,000);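 also: potency is read from the fitted curve at half-maximal effect; 0% = enzyme with vehicle and -100% = no enzyme basal signal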
Target sequence (P06280 32-429 limits assumed): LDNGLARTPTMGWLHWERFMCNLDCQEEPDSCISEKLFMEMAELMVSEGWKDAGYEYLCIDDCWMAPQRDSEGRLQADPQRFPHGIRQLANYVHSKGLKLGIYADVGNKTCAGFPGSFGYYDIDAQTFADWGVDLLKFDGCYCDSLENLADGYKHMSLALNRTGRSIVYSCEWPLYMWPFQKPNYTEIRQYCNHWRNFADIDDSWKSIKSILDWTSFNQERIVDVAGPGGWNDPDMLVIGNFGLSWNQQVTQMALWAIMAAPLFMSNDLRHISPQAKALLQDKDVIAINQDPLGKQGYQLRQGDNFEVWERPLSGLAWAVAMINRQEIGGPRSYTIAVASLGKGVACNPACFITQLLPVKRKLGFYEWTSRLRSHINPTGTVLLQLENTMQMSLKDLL
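Human spleen homogenate (1 ug) was the enzyme source, with 4-methylumbelliferyl-alpha-D-galactopyranoside (1 mM final) in pH 5.0 citrate buffer with 0.01% Tween-20. Compounds were titrated; after 40 min at 37C, NaOH/glycine stop, 4-MU fluorescence read; AC50 from Hill fits.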
aGlu spleen mod – inhibitors or activators of human alpha-glucosidase in spleen homogenate | P10253 | human spleen homogenate, 4-MU-alpha-glucoside fluorescence | Potency, µM (titrated, usually from 79.9 µM), without a hit: top-dose activity change, negative = inhibition, most hits filed as inhibitors | actives 0.006% (n = 240,000) | AID 2112;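 also: potency is read from the fitted curve at half-maximal effect; 0% = enzyme with vehicle and -100% = no enzyme basal signal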
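Human spleen homogenate (1 ug) incubated with compounds and 1 mM 4-methylumbelliferyl-alpha-D-glucopyranoside in pH 5.0 citrate/phosphate buffer, 37 C, 40 min. Stopped at pH 10; 4-MU fluorescence (Ex 365/Em 440 nm); AC50 by Hill fit.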
GAA inh – alpha-glucosidase (human) inhibition; P10253; purified human GAA, 4-MU-alpha-glucoside fluorescence; Potency, µM (titrated, usually from 76.9 µM), without a hit: top-dose activity change, negative = inhibition, most hits filed as inhibitors; actives 0.005% (n = 200,000); AID 1466;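 also: potency is read from the fitted curve at half-maximal effect; plate controls were uninhibited enzyme wells for no effect and no-enzyme background for full effect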
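qHTS format, compound range up to 77 uM. Human lysosomal enzyme at 4 nM, 400 uM 4-MU glucoside substrate, pH 5.0, 20 min room temperature; fluorescence after alkaline stop gives activity normalized to controls.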
Starred values were filed as active, the others as inactive; [ ] = remark or other dose. Calls follow the shape of the dose curve; as a rule, active = well fitted curve in the direction sought with a large enough effect; inconclusive = small, poorly fitted or top-dose-only effect, or another doubt; inactive = no such curve, though single readings can be large; an effect the other way counts as inactive or inconclusive.

What do the screens show for `Nc1nc(-c2ccccc2)c(N=Nc2ccc(Cl)cc2)s1`?
GAA glycogen: -4%; N370S GC: 2.5µM*; GLA inh pH 4.5: -9; GLA spleen mod: 2%; aGlu spleen mod: 2%; GAA inh: -2%

How did COc1cc(NC(=S)NC(C)=O)ccc1NC(=O)C(C)C do in these assays?
GAA glycogen: 3%; N370S GC: 4%; GLA inh pH 4.5: 0; GLA spleen mod: -1%; aGlu spleen mod: -2%; GAA inh: -1%

What do the screens show for `O=C(O)c1ccc(CN2C(=O)CSC2=S)cc1`?
GAA glycogen: 18µM*; N370S GC: 2%; GLA inh pH 4.5: 8; GLA spleen mod: -13%; aGlu spleen mod: -7%; GAA inh: -4%

How did Cc1cc(C)cc(Nc2nc3c(S(=O)(=O)c4cccc(Cl)c4)nnn3c3ccsc23)c1 do in these assays?
GAA glycogen: 40µM*

How did O=C1Cc2cc(S(=O)(=O)N3CCN(c4ccccc4)CC3)ccc2N1 do in these assays?
GAA glycogen: 2.6µM*; N370S GC: -7%

How did O=C(O)c1ccccc1C(=O)NNc1ccc(Cl)cc1 do in these assays?
GAA glycogen: 11µM*; N370S GC: -8%; GLA inh pH 4.5: 10; GLA spleen mod: -6%; aGlu spleen mod: -8%; GAA inh: 3%

How did Cc1cc(C(C#N)c2ccccc2)n2ncnc2n1 (centres undefined) do in these assays?
GAA glycogen: 25µM*; N370S GC: 1%; GLA inh pH 4.5: 2; GLA spleen mod: 8%; aGlu spleen mod: 2%; GAA inh: inconclusive

How did O=c1cc(-c2ccccc2)oc2c(O)c(O)ccc12 do in these assays?
N370S GC: -12%; GLA inh pH 4.5: -11; GLA spleen mod: 22%; aGlu spleen mod: 16%

Results for CCOc1ccc(Nc2nc(Cc3nnc(SCC(=O)NCc4ccco4)n3CC)cs2)cc1 ?
GAA glycogen: 18µM*; N370S GC: -5%; GLA inh pH 4.5: -2; GLA spleen mod: 3%; aGlu spleen mod: 4%; GAA inh: -4%

How did Cc1cccc2cc(-c3nc4c(C)cccn4c3NCc3ccco3)c(=O)[nH]c12 do in these assays?
GAA glycogen: 19%; N370S GC: -7%; GLA inh pH 4.5: -4; GLA spleen mod: -4%; aGlu spleen mod: -3%; GAA inh: -5%

How did CC[C@H](C)[C@H](NC(=O)[C@H](Cc1ccc(O)cc1)NC(=O)[C@@H](NC(=O)[C@H](CCCN=C(N)N)NC(=O)[C@@H](N)CC(=O)O)C(C)C)C(=O)N[C@@H](Cc1cnc[nH]1)C(=O)N1CCC[C@H]1C(=O)N[C@@H](Cc1ccccc1)C(=O)N[C@@H](Cc1cnc[nH]1)C(=O)N[C@@H](CC(C)C)C(=O)O do in these assays?
N370S GC: -7%; GLA spleen mod: -20%; aGlu spleen mod: -1%

Results for Cc1ccc(-n2nc(C)c3c2OC(N)=C(C#N)C3c2ccco2)cc1 (centres undefined) ?
GAA glycogen: inconclusive; N370S GC: 1%; GLA inh pH 4.5: -5; GLA spleen mod: 0%; aGlu spleen mod: -6%; GAA inh: 2%

How did COc1ccc(-c2nc(-c3ccccc3)c(-c3cc([N+](=O)[O-])ccc3C)[nH]2)cc1O do in these assays?
GAA glycogen: -25%; N370S GC: -23%; GLA inh pH 4.5: inconclusive; GLA spleen mod: 4%; aGlu spleen mod: -4%; GAA inh: 1%

What do the screens show for `COc1cc(/C=N\NC(=O)c2c(C)nc3cc(C)ccn23)ccc1O`?
GAA glycogen: 11µM*; N370S GC: inconclusive; GLA inh pH 4.5: 0; GLA spleen mod: -22%; aGlu spleen mod: inconclusive; GAA inh: -4%

Results for COc1ccc(-c2nnc3n2N=C(c2ccccc2OC)CS3)cc1 ?
N370S GC: 5%; GLA spleen mod: 3%; aGlu spleen mod: 5%

What do the screens show for `CCOc1ccc(-c2cc(C(=O)Oc3ccc(C#N)cc3)no2)cc1`?
GAA glycogen: 7%[76.3 µM]

How did CCCCc1nc2c(c3c1C[C@H](C)OC3)CN(S(=O)(=O)c1ccc(Cl)c3nonc13)CC2 do in these assays?
N370S GC: -4%[12.8 µM]; GLA inh pH 4.5: 9; GLA spleen mod: 4%[17.5 µM]; aGlu spleen mod: -15%[17.4 µM]

What do the screens show for `Cn1c(=O)c2c(nc(N/N=C/c3ccco3)n2C)n(C)c1=O`?
GAA glycogen: 8.9µM*; N370S GC: 3%; GLA inh pH 4.5: 8; GLA spleen mod: 4%; aGlu spleen mod: -2%; GAA inh: inconclusive

Results for CC(C)(C)NC(=O)C1CCN(S(=O)(=O)c2cccc3nsnc23)CC1 ?
GAA glycogen: -7%[76.3 µM]; N370S GC: 9%

What do the screens show for `CC(C)=CCc1c(O)ccc2c1OC(c1ccc(O)c(O)c1)CC2=O` (centres undefined)?
GAA glycogen: inconclusive; N370S GC: -19%; GLA inh pH 4.5: 3; GLA spleen mod: -4%; aGlu spleen mod: 1%

What do the screens show for `CO[C@H]1C=CO[C@@]2(C)Oc3c(C)c(O)c4c(O)c(c5c(nc6cc(C)ccn65)c4c3C2=O)NC(=O)C(C)=CC=C[C@H](C)[C@H](O)[C@@H](C)[C@@H](O)[C@@H](C)[C@H](OC(C)=O)[C@@H]1C`?
GAA glycogen: 20µM*; N370S GC: -14%; GLA inh pH 4.5: -15; GLA spleen mod: 4%; aGlu spleen mod: -2%; GAA inh: 4%[15.4 µM]

What do the screens show for `C/C(CC(=O)Nc1ccc(C)c(Cl)c1)=N\NC(=O)c1ccncc1`?
GAA glycogen: -23%; N370S GC: -12%; GLA inh pH 4.5: -7; GLA spleen mod: -2%; GAA inh: -4%

Results for C/C(=N\NC(=O)c1ccccc1F)c1ccc2c(c1)Nc1ccccc1S2 ?
GAA glycogen: 25µM*; N370S GC: 11%; GLA inh pH 4.5: 1; GLA spleen mod: 5%; aGlu spleen mod: -2%; GAA inh: 0%

How did CCCN1CCCC(c2cccc(S(C)(=O)=O)c2)C1 (centres undefined) do in these assays?
N370S GC: -10%; GLA spleen mod: -7%; aGlu spleen mod: 8%

Results for O=C(/C=C/c1ccc(O)c(O)c1)O[C@@H](C(=O)O)[C@@H](OC(=O)/C=C/c1ccc(O)c(O)c1)C(=O)O ?
N370S GC: -26%; GLA spleen mod: -7%; aGlu spleen mod: -7%

Source: PubChem
